The text below walks through data of ChEMBL document CHEMBL3433997, “St. Jude Leishmania screening dataset” (2016).

For orientation: inhibition means the relative decrease from the control value, in per cent. A higher inhibition goes with a response far below the control.

Type in all cases: functional
Assay [1] concerns the target Solute carrier family 2, facilitated glucose transporter member 1 (Homo sapiens) (UniProt P11166). Description: ST_JUDE_LEISH: Cytotoxicity at 2uM final concentration against transgenic Leishmania Mexicana promastigotes LmGLUT1 that are glucose transport deficient and complemented with the human glucose transporter GLUT1. Activity is measured by DNA content using SYBR green in vitro.

In assay [2] the target is Hexose transporter 1 (Plasmodium falciparum) (UniProt O97467). As to the kind of experiment: ST_JUDE_LEISH: Cytotoxicity at 2uM final concentration against transgenic Leishmania Mexicana promastigotes LmPfHT that are glucose transport deficient and complemented with the Plasmodium falciparum hexose transporter. Activity is measured by DNA content using SYBR green in vitro.

For assay [3], the target named is Glucose transporter (Leishmania mexicana) (UniProt O61059). As to the kind of experiment: ST_JUDE_LEISH: Cytotoxicity at 2uM final concentration against transgenic Leishmania Mexicana promastigotes LmGT2 that are glucose transport deficient and complemented with the L. Mexicana glucose transporter 2. Activity is measured by DNA content using SYBR green in vitro.

Structures are written as SMILES.

Sequence of Solute carrier family 2, facilitated glucose transporter member 1 (Homo sapiens) (P11166 whole entry): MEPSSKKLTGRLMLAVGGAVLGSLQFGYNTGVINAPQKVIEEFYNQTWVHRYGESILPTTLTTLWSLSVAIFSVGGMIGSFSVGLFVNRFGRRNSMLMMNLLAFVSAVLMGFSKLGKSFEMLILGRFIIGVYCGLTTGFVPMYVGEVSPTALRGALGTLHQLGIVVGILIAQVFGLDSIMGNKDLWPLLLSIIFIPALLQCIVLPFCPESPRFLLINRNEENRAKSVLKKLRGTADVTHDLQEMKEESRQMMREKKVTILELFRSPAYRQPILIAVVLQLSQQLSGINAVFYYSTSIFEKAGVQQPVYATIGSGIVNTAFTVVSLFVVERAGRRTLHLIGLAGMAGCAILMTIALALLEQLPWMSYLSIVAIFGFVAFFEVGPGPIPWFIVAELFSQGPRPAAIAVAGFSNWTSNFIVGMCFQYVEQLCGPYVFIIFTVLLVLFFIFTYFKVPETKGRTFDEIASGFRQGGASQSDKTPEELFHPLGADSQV

Take `COc1ccc(-c2cc(C(=O)N[C@@H](CC3CCCCC3)C(=O)NCCN3CCCC3)ccc2O)cc1`: the results for the inhibition in assay [1], in assay [2] and in assay [3] were 0.33%, 1.9% and 1.32%, respectively.
With `CCc1cn2c3c(cc(C(=O)N[C@@H](Cc4ccccc4)[C@H](O)CNC4CCCCC4)cc13)N(C)S(=O)(=O)C2`, the inhibition in assay [1] was 2.09%; in assay [2], 2.23%; in assay [3] it was 2.69%.
The matching figures for `O=C(Cc1cccc(Cl)c1)N1CCc2cc3nccc(N4CCN5CCC[C@H]5C4)c3cc21`: 3.68%, 2.69% and 4.38%.
